Experiments:
[1] = molecular target: Mitogen-activated protein kinase kinase kinase kinase 4 (Homo sapiens) (UniProt O95819); settings: at 1 µM;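 note: reported figure is an averaged inhibition value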
[2] = molecular target: Dual specificity mitogen-activated protein kinase kinase 1 (Homo sapiens) (UniProt Q02750); settings: at 0.1 µM
[3] = molecular target: Dual specificity mitogen-activated protein kinase kinase 1 (Homo sapiens) (UniProt Q02750); settings: at 1 µM
[4] = molecular target: Misshapen-like kinase 1 (Homo sapiens) (UniProt Q8N4C8); settings: at 0.1 µM
Chain of Misshapen-like kinase 1 (Homo sapiens) (Q8N4C8 whole entry, looked up): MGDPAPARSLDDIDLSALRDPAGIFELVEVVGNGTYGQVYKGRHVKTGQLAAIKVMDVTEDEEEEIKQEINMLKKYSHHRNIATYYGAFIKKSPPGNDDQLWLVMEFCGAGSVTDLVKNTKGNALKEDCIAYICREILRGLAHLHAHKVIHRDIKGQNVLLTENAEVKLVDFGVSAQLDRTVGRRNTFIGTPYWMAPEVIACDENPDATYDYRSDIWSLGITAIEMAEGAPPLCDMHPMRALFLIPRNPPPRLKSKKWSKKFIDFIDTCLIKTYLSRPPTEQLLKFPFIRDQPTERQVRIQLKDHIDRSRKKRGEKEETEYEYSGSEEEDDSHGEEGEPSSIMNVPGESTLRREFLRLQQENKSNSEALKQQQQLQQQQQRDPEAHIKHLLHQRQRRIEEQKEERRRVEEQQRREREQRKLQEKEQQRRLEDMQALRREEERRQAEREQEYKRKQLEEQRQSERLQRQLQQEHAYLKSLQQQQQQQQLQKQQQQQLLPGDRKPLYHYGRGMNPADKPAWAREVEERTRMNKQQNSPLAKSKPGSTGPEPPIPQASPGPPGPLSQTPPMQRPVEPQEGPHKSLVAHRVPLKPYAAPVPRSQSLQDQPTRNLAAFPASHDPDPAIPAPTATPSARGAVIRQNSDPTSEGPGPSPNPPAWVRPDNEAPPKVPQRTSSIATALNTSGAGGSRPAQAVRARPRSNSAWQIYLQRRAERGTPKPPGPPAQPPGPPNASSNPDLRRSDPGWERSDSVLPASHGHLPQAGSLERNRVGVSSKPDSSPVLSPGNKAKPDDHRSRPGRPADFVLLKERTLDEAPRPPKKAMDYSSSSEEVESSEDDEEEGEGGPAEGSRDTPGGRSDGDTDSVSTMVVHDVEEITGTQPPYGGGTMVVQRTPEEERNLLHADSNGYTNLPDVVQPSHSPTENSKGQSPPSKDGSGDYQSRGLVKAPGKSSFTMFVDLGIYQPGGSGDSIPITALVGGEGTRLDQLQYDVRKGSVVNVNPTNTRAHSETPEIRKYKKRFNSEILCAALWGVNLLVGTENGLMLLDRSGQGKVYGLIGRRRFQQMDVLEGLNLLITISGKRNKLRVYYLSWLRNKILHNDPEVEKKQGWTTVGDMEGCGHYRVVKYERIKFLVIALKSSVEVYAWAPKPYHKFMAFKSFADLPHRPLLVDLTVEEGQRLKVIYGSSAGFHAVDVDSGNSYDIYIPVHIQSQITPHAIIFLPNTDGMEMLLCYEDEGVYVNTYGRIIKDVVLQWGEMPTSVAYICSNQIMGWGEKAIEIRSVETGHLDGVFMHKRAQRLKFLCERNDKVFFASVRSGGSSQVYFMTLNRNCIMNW

[5] = molecular target: Misshapen-like kinase 1 (Homo sapiens) (UniProt Q8N4C8); settings: at 1 µM
[6] = molecular target: T1, Serine/threonine-protein kinase 4 (Homo sapiens) (UniProt Q13043); settings: at 0.1 µM
T1 sequence (whole entry): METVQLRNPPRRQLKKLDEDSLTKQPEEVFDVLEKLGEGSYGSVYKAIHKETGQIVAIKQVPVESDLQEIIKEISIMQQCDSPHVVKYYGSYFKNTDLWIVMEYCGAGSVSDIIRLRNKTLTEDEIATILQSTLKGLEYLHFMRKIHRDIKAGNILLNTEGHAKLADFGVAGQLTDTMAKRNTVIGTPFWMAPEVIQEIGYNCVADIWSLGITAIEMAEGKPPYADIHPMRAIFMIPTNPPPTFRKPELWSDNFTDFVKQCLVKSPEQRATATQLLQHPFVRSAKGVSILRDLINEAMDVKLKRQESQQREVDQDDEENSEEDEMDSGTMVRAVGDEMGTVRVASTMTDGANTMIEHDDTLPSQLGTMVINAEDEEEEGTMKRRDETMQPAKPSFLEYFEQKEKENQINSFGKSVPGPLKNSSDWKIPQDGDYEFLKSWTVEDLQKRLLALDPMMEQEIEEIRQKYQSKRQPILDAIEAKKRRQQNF

[7] = molecular target: T1, Serine/threonine-protein kinase 4 (Homo sapiens); settings: at 1 µM
[8] = molecular target: T2, Serine/threonine-protein kinase 3 (Homo sapiens) (UniProt Q13188); settings: at 0.1 µM
T2 sequence (whole entry): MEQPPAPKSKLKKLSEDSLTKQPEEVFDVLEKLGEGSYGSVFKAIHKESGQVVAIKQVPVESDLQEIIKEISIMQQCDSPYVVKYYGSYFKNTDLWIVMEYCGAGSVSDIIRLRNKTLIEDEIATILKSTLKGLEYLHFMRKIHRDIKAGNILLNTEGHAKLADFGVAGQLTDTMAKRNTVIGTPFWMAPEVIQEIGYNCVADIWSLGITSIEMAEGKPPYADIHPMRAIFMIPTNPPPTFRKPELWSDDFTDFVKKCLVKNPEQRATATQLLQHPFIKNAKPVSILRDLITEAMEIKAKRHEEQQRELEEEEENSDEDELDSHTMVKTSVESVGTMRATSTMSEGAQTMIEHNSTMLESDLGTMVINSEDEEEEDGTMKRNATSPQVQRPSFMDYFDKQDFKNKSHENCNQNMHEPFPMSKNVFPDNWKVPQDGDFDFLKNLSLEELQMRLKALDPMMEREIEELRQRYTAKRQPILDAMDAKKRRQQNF

[9] = molecular target: T2, Serine/threonine-protein kinase 3 (Homo sapiens); settings: at 1 µM
[10] = molecular target: Serine/threonine-protein kinase PAK 1 (Homo sapiens) (UniProt Q13153); settings: at 0.1 µM
Chain of Serine/threonine-protein kinase PAK 1 (Homo sapiens) (Q13153 whole entry): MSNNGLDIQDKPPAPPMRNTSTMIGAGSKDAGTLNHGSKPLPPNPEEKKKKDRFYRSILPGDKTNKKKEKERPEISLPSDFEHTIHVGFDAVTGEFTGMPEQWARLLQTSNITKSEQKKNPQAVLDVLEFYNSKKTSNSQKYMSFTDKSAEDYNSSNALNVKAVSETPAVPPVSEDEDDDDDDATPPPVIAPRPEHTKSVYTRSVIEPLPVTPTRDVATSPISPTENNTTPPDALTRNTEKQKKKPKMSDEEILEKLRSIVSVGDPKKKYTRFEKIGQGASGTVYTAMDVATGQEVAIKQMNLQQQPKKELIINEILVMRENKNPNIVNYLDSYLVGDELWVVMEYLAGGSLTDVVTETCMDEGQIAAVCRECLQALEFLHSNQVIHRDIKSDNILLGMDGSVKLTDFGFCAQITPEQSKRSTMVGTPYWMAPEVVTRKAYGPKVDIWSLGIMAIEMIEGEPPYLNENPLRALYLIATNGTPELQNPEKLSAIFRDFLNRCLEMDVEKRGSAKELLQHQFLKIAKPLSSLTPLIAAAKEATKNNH

[11] = molecular target: Serine/threonine-protein kinase PAK 1 (Homo sapiens) (UniProt Q13153); settings: at 1 µM
[12] = molecular target: Serine/threonine-protein kinase PAK 2 (Homo sapiens) (UniProt Q13177); settings: at 0.1 µM
[13] = molecular target: Serine/threonine-protein kinase PAK 2 (Homo sapiens) (UniProt Q13177); settings: at 1 µM
[14] = molecular target: Serine/threonine-protein kinase PAK 3 (Homo sapiens) (UniProt O75914); settings: at 0.1 µM
Chain of Serine/threonine-protein kinase PAK 3 (Homo sapiens) (O75914 whole entry, looked up): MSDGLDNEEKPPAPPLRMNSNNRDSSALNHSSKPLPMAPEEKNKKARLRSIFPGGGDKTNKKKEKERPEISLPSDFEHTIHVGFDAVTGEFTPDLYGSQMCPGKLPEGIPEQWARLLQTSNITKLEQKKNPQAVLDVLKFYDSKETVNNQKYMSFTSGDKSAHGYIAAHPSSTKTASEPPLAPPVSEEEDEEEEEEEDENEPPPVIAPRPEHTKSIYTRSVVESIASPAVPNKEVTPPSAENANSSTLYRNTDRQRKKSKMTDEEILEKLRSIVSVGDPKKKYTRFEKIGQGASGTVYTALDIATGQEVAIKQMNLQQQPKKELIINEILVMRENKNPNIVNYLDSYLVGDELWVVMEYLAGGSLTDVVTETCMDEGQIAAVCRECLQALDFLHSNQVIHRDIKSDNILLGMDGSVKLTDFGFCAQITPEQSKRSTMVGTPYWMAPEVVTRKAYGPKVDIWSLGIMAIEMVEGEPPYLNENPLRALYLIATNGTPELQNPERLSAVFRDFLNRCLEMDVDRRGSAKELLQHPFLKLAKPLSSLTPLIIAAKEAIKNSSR

[15] = molecular target: Serine/threonine-protein kinase PAK 3 (Homo sapiens) (UniProt O75914); settings: at 1 µM
[16] = molecular target: Serine/threonine-protein kinase PAK 5 (Homo sapiens) (UniProt Q9P286); settings: at 0.1 µM
Chain of Serine/threonine-protein kinase PAK 5 (Homo sapiens) (Q9P286 whole entry, looked up): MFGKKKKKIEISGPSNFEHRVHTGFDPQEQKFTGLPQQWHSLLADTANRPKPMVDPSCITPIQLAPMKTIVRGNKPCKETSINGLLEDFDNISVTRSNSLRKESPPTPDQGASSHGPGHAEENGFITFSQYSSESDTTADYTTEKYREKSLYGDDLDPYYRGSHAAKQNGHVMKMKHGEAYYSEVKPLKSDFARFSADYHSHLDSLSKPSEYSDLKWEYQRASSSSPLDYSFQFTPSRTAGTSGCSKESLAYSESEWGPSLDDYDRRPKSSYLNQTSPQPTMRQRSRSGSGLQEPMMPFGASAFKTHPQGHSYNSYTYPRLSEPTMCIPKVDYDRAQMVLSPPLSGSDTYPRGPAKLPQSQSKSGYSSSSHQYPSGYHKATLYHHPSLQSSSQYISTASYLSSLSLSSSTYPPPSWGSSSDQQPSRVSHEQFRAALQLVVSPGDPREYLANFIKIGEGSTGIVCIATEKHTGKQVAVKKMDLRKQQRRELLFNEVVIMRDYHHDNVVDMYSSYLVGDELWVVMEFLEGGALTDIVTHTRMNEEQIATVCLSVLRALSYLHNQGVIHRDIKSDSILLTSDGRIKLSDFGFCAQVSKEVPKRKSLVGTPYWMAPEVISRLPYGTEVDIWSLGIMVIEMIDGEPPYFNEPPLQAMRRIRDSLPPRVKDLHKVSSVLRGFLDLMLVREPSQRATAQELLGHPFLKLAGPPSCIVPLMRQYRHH

[17] = molecular target: Serine/threonine-protein kinase PAK 5 (Homo sapiens) (UniProt Q9P286); settings: at 1 µM
[18] = molecular target: Serine/threonine-protein kinase PAK 6 (Homo sapiens) (UniProt Q9NQU5); settings: at 0.1 µM;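 note: mean PAK6 inhibition reported from the GSK PKIS screen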
Chain of Serine/threonine-protein kinase PAK 6 (Homo sapiens) (Q9NQU5 whole entry, looked up): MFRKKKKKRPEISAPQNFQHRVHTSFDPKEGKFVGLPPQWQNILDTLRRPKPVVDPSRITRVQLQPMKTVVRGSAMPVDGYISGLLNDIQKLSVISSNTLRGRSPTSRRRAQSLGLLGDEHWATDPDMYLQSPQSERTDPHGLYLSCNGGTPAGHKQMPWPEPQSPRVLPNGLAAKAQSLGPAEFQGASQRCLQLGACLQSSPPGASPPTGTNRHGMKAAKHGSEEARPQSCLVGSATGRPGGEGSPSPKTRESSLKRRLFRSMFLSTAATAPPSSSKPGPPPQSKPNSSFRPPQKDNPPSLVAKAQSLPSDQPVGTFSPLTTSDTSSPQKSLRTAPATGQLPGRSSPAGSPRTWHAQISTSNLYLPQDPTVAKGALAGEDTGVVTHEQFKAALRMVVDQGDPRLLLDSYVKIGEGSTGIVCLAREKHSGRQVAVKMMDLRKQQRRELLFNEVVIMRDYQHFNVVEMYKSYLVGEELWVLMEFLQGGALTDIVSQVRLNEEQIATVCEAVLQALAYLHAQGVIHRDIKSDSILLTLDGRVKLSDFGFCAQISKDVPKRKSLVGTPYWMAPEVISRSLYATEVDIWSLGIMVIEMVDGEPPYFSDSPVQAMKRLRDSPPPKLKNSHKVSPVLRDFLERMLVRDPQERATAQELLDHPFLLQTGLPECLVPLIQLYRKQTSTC

[19] = molecular target: Serine/threonine-protein kinase 26 (Homo sapiens) (UniProt Q9P289); settings: at 0.1 µM
Chain of Serine/threonine-protein kinase 26 (Homo sapiens) (Q9P289 2-416 limits assumed): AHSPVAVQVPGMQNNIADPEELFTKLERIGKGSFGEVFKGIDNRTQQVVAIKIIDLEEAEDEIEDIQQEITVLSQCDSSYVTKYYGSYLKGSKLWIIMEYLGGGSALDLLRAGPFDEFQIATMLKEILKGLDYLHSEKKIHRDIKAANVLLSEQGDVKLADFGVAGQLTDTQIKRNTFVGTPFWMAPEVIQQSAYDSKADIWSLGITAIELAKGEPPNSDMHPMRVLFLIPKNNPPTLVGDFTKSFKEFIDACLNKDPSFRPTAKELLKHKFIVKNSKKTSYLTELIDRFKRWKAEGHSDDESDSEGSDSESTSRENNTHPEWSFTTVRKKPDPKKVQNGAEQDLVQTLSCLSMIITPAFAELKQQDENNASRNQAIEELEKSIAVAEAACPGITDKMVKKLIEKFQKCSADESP

[20] = molecular target: Serine/threonine-protein kinase 26 (Homo sapiens) (UniProt Q9P289); settings: at 1 µM

Chain of Dual specificity mitogen-activated protein kinase kinase 1 (Homo sapiens) (Q02750 whole entry): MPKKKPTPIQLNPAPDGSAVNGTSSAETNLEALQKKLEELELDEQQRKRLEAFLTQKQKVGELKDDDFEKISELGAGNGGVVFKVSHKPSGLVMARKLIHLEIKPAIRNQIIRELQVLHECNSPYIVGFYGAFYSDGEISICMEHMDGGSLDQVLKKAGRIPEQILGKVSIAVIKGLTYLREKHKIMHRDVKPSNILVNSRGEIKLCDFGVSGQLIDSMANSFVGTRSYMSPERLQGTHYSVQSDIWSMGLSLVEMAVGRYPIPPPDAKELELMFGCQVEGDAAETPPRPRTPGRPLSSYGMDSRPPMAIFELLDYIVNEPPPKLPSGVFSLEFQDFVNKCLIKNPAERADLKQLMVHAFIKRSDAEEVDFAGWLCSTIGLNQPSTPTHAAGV

| SMILES | inhibition [1] [%] | inhibition [2] [%] | inhibition [3] [%] | inhibition [4] [%] | inhibition [5] [%] | inhibition [6] [%] | inhibition [7] [%] | inhibition [8] [%] | inhibition [9] [%] | inhibition [10] [%] | inhibition [11] [%] | inhibition [12] [%] | inhibition [13] [%] | inhibition [14] [%] | inhibition [15] [%] | inhibition [16] [%] | inhibition [17] [%] | inhibition [18] [%] | inhibition [19] [%] | inhibition [20] [%] |
| --- | --- | --- | --- | --- | --- | --- | --- | --- | --- | --- | --- | --- | --- | --- | --- | --- | --- | --- | --- | --- |
| C[C@@H](Oc1cc(-n2cnc3ccc(OCC4CCN(C)CC4)cc32)sc1C(N)=O)c1ccccc1C(F)(F)F | 1.19 | -0.27 | 0.01 | 0.08 | 0.43 | 29.1 | 74.7 | 11.4 | 56.7 | -2.64 | 0.44 | -1.54 | -2.14 | -1.81 | 0.3 | -2.43 | -1.92 | 1.47 | – | – |
| Nc1nccc(-c2c(-c3ccc(F)cc3)ncn2CCCN2CCOCC2)n1 | 8.06 | 5.23 | 4.45 | 5.84 | 7.98 | 3.71 | 5.25 | 4.5 | 5.71 | 9.14 | 6.55 | 1.64 | 1.75 | 5.89 | 4.41 | – | 3.01 | -1.31 | -0.66 | 11.2 |
| [O-][S+]1CCN(Cc2ccc(-c3ccc4ncnc(Nc5ccc(OCc6ccccc6)c(Cl)c5)c4c3)o2)CC1 | 3.32 | 2.1 | 3.29 | -0.23 | 1.36 | 0.8 | 1.83 | -0.27 | 0.41 | 2.5 | 4.24 | 0.11 | 0.24 | 0.99 | 2.19 | 2.51 | 1.72 | -9.51 | -0.67 | 1.64 |
| CCCN1CCCC(c2ccc(Nc3nc(Nc4cc(F)ccc4C(N)=O)c4cc[nH]c4n3)c(OC)c2)C1 (configuration not stated) | 80.8 | 9.59 | 33.4 | 28.3 | 71.7 | 10.2 | 41 | 6.09 | 10.6 | 7.38 | 9.12 | 2.49 | 3.33 | 4.64 | 5.56 | 1.21 | 6.67 | 2 | -1.66 | -1.5 |
| C[C@@H](Oc1cc(-n2cnc3ccc(OC[C@@H](O)CO)cc32)sc1C(N)=O)c1ccccc1Cl | 4.28 | -0.54 | 0.3 | -1.25 | 2.89 | 3.22 | 34.1 | 2.75 | 25.7 | -2.19 | 1.45 | -2.74 | -0.42 | -2.28 | -0.49 | -7.17 | -4.24 | -7.41 | -0.27 | 1.05 |
| O=C1Nc2ccc(-c3cccnc3)cc2C1=Cc1cc(Br)c(O)c(Br)c1 | 91.6 | 4.59 | 5.62 | 45 | 81.6 | 9.98 | 39.6 | 10.3 | 37.3 | 6.15 | 6.31 | 2.5 | 2.17 | 4.09 | 4.77 | 0.53 | -0.35 | -0.06 | 9.93 | 36 |
| COc1cc2ncn(-c3cc(OCc4ccccc4S(C)(=O)=O)c(C#N)s3)c2cc1OC | 90.5 | 3.78 | 7.23 | 43.7 | 83.5 | 22.3 | 66.4 | 17.3 | 51.5 | 6.88 | 5.61 | 0.99 | 2.17 | 4.63 | 5.52 | 3.87 | 4.97 | 4.22 | -1.33 | 0.22 |

Source: ChEMBL document CHEMBL1961873, “Compounds: GSK PKIS; Assays: Nanosyn kinase panel” (2012)
